Compound activity as filed in PubChem.
IL1B secr inh: inflammasome signaling inhibition, IL-1 beta readout; THP-1 LPS/ATP IL-1B secretion, AlphaLISA, 16 h; stronger effect = lower value; AID 743279; hit rate 4.7% among 360,000; activity change, % at 57.5 µM; in the data active = activity change below about -50%; inconclusive = mostly about -30% to -49%
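THP-1 cells pretreated 1 hr with compounds (up to 57.5 uM final), then stimulated with LPS (250 ng/mL final) plus ATP (1.25 mM final); secreted IL-1B measured by AlphaLISA after 16 hr, decreased signal indicating inhibition.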
KB-V1 MDR tox: kills drug-selected multidrug resistant KB-V1 cells. AID 1347076. KB-V1 MDR cells viability, CellTiter-Glo, 72 h. hit rate 3.4% among 400,000. Potency, µM (highest dose often 46.1 µM), most hits filed as cytotoxic; also: potency is read from the fitted curve at half-maximal effect; nearly all actives have a fitted effect of over 60% in size
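KB-V1 MDR subline cells in DMEM (phenol-red free, 10% FBS) exposed to compounds in qHTS concentration series for 72 h at 37 degrees C. Viability read by CellTiter-Glo luminescence; concentration-effect curves fitted after normalization and correction.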
HT1080 IDH1KD tx: kills HT-1080 cells with IDH1 knockdown | HT-1080 IDH1 knockdown viability, ATP luminescence, 48 h | Potency, µM (doses to about 46.1 µM), without a hit: at the top dose activity, negative = toxicity, actives largely listed as cytotoxic | hit rate 2% among 360,000;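 also: potency is read from the fitted curve at half-maximal effect; 0% = DMSO wells and -100% = cell-free medium wells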
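Cytotoxicity counter-line: IDH1KD HT-1080, 48 h, CellTiter-Glo. Curves classed by r2, magnitude and activity.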
KB-3-1 tox: kills parental KB-3-1 adenocarcinoma cells | KB-3-1 viability, CellTiter-Glo ATP luminescence, 72 h | hit rate 1.4% among 400,000 | Potency, µM (doses to about 46.1 µM), most hits filed as cytotoxic | AID 1347075; also: potency is read from the fitted curve at half-maximal effect; nearly all actives have a fitted effect of over 60% in size
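Parental KB-3-1 adenocarcinoma cells in phenol-red-free DMEM with 10% FBS were pin-treated with compounds at several concentrations, incubated 72 h at 37 °C, and viability read by CellTiter-Glo luminescence; concentration-effect curves were fitted after normalization.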
HT1080NT lethal: kills 2HG-producing HT-1080-NT fibrosarcoma cells | HT-1080-NT fibrosarcoma viability, CellTiter-Glo ATP luminescence, 48 h | Potency, µM (highest dose often 46.1 µM), inactives show at the top dose activity, negative = less viability, hits mostly cytotoxic | hit rate 1.6% among 360,000;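 also: NT is the 2HG producing partner of a matched IDH1 knockdown line; potency is read from the fitted curve at half-maximal effect; 0% = DMSO-treated cells and -100% = media-only wells without cells; nearly all actives have a fitted effect of over 55% in size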
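HT-1080-NT; 750 cells/well; 5% FBS RPMI; 48 h compound, 37 degrees C; CellTiter-Glo luminescence; curve fitting and curve-class assignment.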
* = called active by the depositor; i = inactive; ? = inconclusive; nt = no result given. Most compounds without a hit are left out; they make up all but 8.8% or so of the library. Unless noted, calls follow the shape of the dose curve; as a rule, active = well fitted curve in the direction sought with a large enough effect; inconclusive = small, poorly fitted or top-dose-only effect, or another doubt; inactive = no such curve, though single readings can be large; an effect the other way counts as inactive or inconclusive. Unless noted, % is scaled to controls: 0 for no effect and ±100 for the full control effect.

SMILES	IL1B secr inh	KB-V1 MDR tox	HT1080 IDH1KD tx	KB-3-1 tox	HT1080NT lethal
O=C(NCc1ccc(F)cc1)C1CCN(S(=O)(=O)c2ccc3c(c2)CCCN3C(=O)C2CCC2)CC1	nt	i	nt	?	nt
Nc1ccn([C@@H]2O[C@H](CNC(=O)[C@@H](Cc3cn(COCc4ccccc4)cn3)NC=O)[C@@H](O)[C@H]2O)c(=O)n1	5	i	-1%	i	1%
O=C(O)c1ccc(C=C(c2nc3ccccc3s2)c2nc3ccccc3s2)cc1	-108*	?	?	?	?
O=C(CCC1CCCCC1)Nc1nncs1	-24	i	-11%	i	0%
Cc1[nH]n(-c2ccc(Br)cc2)c(=O)c1/C=N/NC(=O)c1ccccc1	80	1.3µM*	?	7.3µM*	?
O=[N+]([O-])c1ccc(NNC(=S)Nc2ccc(F)cc2)cc1	-59*	21µM*	?	?	?
CC12CCC3c4ccc(OCC(=O)O)cc4CCC3C1CCC2=O (stereo unspecified)	16	i	2%	i	4%
Cc1cccc(N2C(=O)C(CC(=O)Nc3ccccc3)N(C3CCCCC3)C2=O)c1 (stereo unspecified)	nt	i	nt	i	nt
NS(=O)(=O)c1cccc(NC(=O)CSc2nn(-c3ccccc3)c(=S)s2)c1	8	i	-18%	i	-17%
Cc1ccccc1NC(=O)/C=C/c1cccs1	-25	?	-20%	i	-19%
NC(=S)N/N=C/c1ccccc1OCc1cccc(Cl)c1	-26	i	?	18µM*	?
CC(C)OCCCNC(=O)C1CCN(S(=O)(=O)N2CCCC2)CC1	-9	i	8%	i	3%
CC(=O)Nc1ccc(Nc2nc(-c3cc4ccccc4oc3=O)cs2)cc1	-22	i	1%	i	-19%
Cc1cc2nc(-c3ccc(F)cc3)c(Cc3cccc(Cl)c3)n2c(C)c1Br	47	?	-5%	?	-3%
O=C(NCc1ccc2c(c1)OCO2)c1ccc(C2SCC(=O)N2Cc2ccco2)cc1 (stereo unspecified)	11	21µM*	7%	i	2%
Cc1cc2ccccc2n2c(SCC(=O)Nc3ccc(S(=O)(=O)N4CCC(C)CC4)cc3)nnc12	-9	i	-3%	i	1%
CCCc1ccc(-c2cc(NC(=O)CSc3nnc(N)s3)n(-c3ccccc3)n2)cc1	?	i	?	i	16µM*
COc1cccc2sc(Nc3nc4ccc(NC(C)=O)cc4s3)nc12	52	i	?	16µM*	?
CC1(C)NC(=O)N(CC(=O)N2CCCC(C(F)(F)F)C2)C1=O (stereo unspecified)	10	i	-4%	i	6%
O=C(CCCc1nc(-c2ccc(Cl)cc2)no1)N1CCOCC1	11	9.2µM*	-23%	?	-19%
Cc1ccc2oc(=O)c3cnn(CC(=O)Nc4ccc(Br)cc4C)c3c2c1	nt	i	nt	i	nt
CCN(CC)C(=O)c1ccc2c3c(cccc13)C(=O)N(CCc1ccc(OC)c(OC)c1)C2=O	-73*	7.3µM*	11%	?	0%
Cc1cc(C)cc(NC(=O)[C@H](Cc2c[nH]c3ccccc23)NC(=O)[C@@H]2Cc3ccccc3CN2)c1	24	?	?	i	?
CC(Cc1cccs1)NC(=O)Nc1ccc(Cl)c(Cl)c1 (stereo unspecified)	-4	?	?	?	?
Cc1ccc(Cl)cc1N1CCN(C(=O)c2noc(C(C)C)c2[N+](=O)[O-])CC1	-81*	?	?	i	?
CCCS(=O)(=O)c1c(S(=O)(=O)CCC)c2c(C)cccn2c1C(N)=O	9	i	2%	i	-4%
COc1ccc(-n2cc(-c3ccccc3)c3c(=O)[nH]cnc32)cc1	-82*	i	-13%	i	-3%
Cc1nc2nc(SCC(=O)NC(C)c3ccccc3)nn2c(C)c1Cc1c(F)cccc1Cl (stereo unspecified)	nt	i	nt	i	nt
CCOc1ccc(-c2cn(-c3ccccc3OC)c(=S)[nH]2)cc1	20	?	26µM*	?	?
